# Data as given in article PMC6212790, “How bacterial xenogeneic silencer rok distinguishes foreign from self DNA in its resident genome”.
# Whole data set: some 33,000 sequences, median “e-score” near -0.037, cut for the highest 2% near 0.34. This is one part of a sample in which the highest values are shown more often than they occur.
# Biological target: T1, GST-Rok (full length) (Bacillus subtilis subsp. subtilis str. …, UniProt O34857 1-191)
# T1 sequence: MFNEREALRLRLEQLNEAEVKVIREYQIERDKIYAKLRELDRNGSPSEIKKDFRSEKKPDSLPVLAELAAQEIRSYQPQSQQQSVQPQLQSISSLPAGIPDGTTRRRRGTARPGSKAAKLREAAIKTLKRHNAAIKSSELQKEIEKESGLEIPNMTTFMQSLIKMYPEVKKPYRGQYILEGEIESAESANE
# Assay: protein binding microarray; Rok is a gene silencer of Bacillus subtilis; high values mean tight binding
# Details: protein: recombinant; tags: GST (pTH5325, pDEST15-Magic modified); dsDNA, one strand shown
# Method in brief: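 Each has a 25-mer constant primer and a 35-mer variable part from a de Bruijn sequence of order 10, covering every non-palindromic 8-mer at least 32 times (palindromic 16). Preference for each 8-mer is given as a rank-based, unitless enrichment score (E-score). Its range runs from 0.5 (most favored) to −0.5 (most disfavored).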
row,Sequence,binding signal [E-score]
1,CGGGTACA,0.154
2,AAACTAAG,0.345
3,AGAACTAG,0.298
4,AAATACAT,0.348
5,ACGCTCCT,-0.000812
6,GACTAGAA,0.15
7,CATACCTA,0.334
8,AATAGTAT,0.292
9,CAATTCTA,0.278
10,ACCGATAT,0.338
11,CATTTGCG,-0.059
12,TGCGGGAA,-0.19
13,AGTATATG,0.264
14,ACGGAGCG,-0.13
15,GTTGATCA,-0.00765
16,CATAGCCG,-0.0675
17,GATAGTGA,0.162
18,AAGACGTA,0.132
19,TAGAAGAA,0.109
20,AGGTAGTC,0.0956
21,CATACATG,0.143
22,AGTAGATA,0.442

row,Sequence,binding signal [E-score]
1,CCGGTATA,-0.0189
2,CAAGCGTA,-0.175
3,AATATCTA,0.392
4,ACTGGTGG,-0.172
5,GACACGAC,-0.0441
6,AAATTAAA,0.166
7,CAATGATG,0.161
8,CATAGAAA,0.129
9,CGCCCAAC,-0.14
10,GATCTACC,0.382
11,AATACAAA,0.206
12,CACTACGA,0.174
13,CATTACCG,0.00887
14,CAAACCTA,0.145
15,GTAATTTA,0.355
16,GTATGTGA,0.247
17,CATAGATA,0.3
18,GCTAACTA,0.341
19,CATCTATA,0.199
20,AAATGATT,-0.0952
21,CGTTCCTC,-0.0344
22,GAATCTCC,0.00693

row,Sequence,binding signal [E-score]
1,TACTAGAA,0.375
2,ACAAAACT,0.085
3,CTATATCC,0.0894
4,AATACTCG,0.085
5,GTTTGTAA,0.172
6,CGACTGAC,0.00526
7,GGCATCTA,-0.0204
8,AAATGCTC,-0.142
9,TGTCCAAA,0.0695
10,AGTAATAG,0.365
11,ACTAGACA,0.054
12,ACAGATAT,0.153
13,CAATCTAC,0.365
14,AACCTCAC,-0.146
15,ATACCTAG,0.31
16,AAATTACA,0.301
17,ACGTCATA,0.128
18,GTAGTTCA,0.217
19,AGTCTGAC,-0.198
20,TACTACAA,0.357
21,ACGTAAAG,0.0236
22,AGCAAACC,0.0585

row,Sequence,binding signal [E-score]
1,CGTAGAAG,0.128
2,ATGTTGTA,0.223
3,CTACATTC,0.176
4,CGATCTAC,0.371
5,GAGTTTCA,-0.16
6,AACTAGAA,0.395
7,AAATACAC,0.216
8,CAGATTAG,0.083
9,CGAAACTC,-0.0462
10,CATTGTTC,0.00988
11,ATATTGTA,0.375
12,CGCAAGCC,-0.112
13,CAAATTAC,0.356
14,ATAATCTA,0.352
15,AAGATGAC,0.0776
16,CAATGGTA,0.322
17,AACTACTC,0.381
18,TGCTAGAA,0.387
19,CACGTATG,0.0605
20,AGATATAA,0.183
21,AAGAAGAG,-0.106
22,AAAAATAC,0.32

row,Sequence,binding signal [E-score]
1,ATAACTAG,0.243
2,CGTCTAAA,-0.027
3,GACTAAAA,0.123
4,GATATGTA,0.296
5,AATAATAC,0.332
6,GTGATATA,0.25
7,CAAATTAG,0.21
8,AAAACCTA,0.255
9,TCTATTCA,0.0926
10,TAGCGGAA,0.245
11,CTAAGGCC,-0.158
12,GAAATAAA,0.221
13,CGAAGAAA,0.195
14,TATTAATA,0.368
15,AACCATAA,0.0915
16,AGTTACTC,0.188
17,AACTACGG,0.204
18,CAGTAGAG,0.142
19,GTAATGAA,-0.0724
20,ATAATATG,0.232
21,ATACTACC,0.36
22,GTAATCTA,0.245
